Bioassay records (PubChem BioAssay)
Hits are enriched below; roughly 3.5% of the tested compounds scored in any of these assays.
FBW7 act: human FBW7 E3 ligase activation, primary screen. 650,000 compounds, 0.13% hits. AID 1259310. Q969H0. AlphaScreen FBW7–phospho-cyclin E peptide binding, activator screen. normalized activity (activation), % at 26.1 µM; in the data active means normalized activity above about 1.9%;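 further: purified mutant Fbw7 with reduced substrate affinity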
Target sequence (Q969H0 whole entry, looked up): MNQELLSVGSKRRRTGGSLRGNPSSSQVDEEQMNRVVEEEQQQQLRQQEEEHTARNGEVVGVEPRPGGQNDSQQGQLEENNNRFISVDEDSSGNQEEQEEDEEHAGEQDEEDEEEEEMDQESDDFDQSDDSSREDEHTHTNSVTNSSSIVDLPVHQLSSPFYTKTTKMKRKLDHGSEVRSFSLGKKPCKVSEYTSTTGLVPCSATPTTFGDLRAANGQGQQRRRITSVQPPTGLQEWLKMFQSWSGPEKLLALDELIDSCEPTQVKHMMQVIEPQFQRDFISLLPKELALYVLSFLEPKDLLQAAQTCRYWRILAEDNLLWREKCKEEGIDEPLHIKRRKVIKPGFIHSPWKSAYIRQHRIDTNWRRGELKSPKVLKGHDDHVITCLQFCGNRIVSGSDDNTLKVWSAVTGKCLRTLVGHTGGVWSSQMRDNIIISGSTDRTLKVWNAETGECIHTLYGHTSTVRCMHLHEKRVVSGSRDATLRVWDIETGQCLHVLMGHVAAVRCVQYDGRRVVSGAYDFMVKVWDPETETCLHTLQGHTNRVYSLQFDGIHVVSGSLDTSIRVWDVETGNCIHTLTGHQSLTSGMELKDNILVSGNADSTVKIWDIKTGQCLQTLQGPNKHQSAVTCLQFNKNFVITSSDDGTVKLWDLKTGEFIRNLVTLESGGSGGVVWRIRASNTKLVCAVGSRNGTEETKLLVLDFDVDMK
GPR151 ag: activators of human GPR151; Q8TDV0; PathHunter beta-arrestin GPR151 cells, luminescence; activation, % at 11.2 µM; 650,000 compounds, 1% hits; in the data active means activation above about 4.9%
MITF primary: human MITF inhibition, primary screen; 650,000 compounds, 0.91% hits; AlphaScreen MITF homodimerization, bead proximity signal; AID 1259374; inhibition, % at 2.6 µM; O75030; in the data active means inhibition above about 50%
TEAD-YAP inh: TEAD-YAP interaction inhibition; HEK-TIYL cells, TEAD-Gal4/YAP UAS-luciferase luminescence; inhibition, % at 9.12 µM; 640,000 compounds, 1.4% hits; in the data active means inhibition above about 32%
MITF inh conf: human MITF inhibition, confirmation. AlphaScreen MITF homodimerization, biotin/His-MITF beads. shares compounds with MITF primary. inhibition, % at 2.6 µM. 4,700 compounds, 16% hits;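 active means inhibition above a cutoff derived from the DMSO control wells, cut at about 28% in these data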;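 further: inhibitors lower the bead chemiluminescence by keeping MITF from dimerizing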
AS interf DR: AlphaScreen optical interference, dose response counter-screen. shares compounds with MITF primary. AlphaScreen optical interference counterscreen, cell-free. IC50, µM. 480 compounds, 6% hits. AID 1259373; call rule not given here
AS interf ctr: AlphaScreen optical interference, counter-screen | shares compounds with MITF primary | LysRS AlphaScreen counterscreen, signal interference, triplicate | inhibition, % at 2.6 µM | 4,700 compounds, 7.6% hits | AID 1259376;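 active means inhibition above a cutoff derived from the DMSO control wells, cut at about 30% in these data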
Each line names hits and unclear results; the compound was inactive in the other large screens (follow-up assays come after a bar, where shown).

CC1CCCN(C(=O)C2CCN(Cc3cccc(Br)c3)CC2)C1 (centres undefined)	MITF primary 62 | MITF inh conf inactive | AS interf ctr inactive
N#CCCn1ncc2c1/C(=C/c1ccccc1)CC2	none
COc1ccccc1OCCOc1ccc(C=O)cc1	none
O=C(CN1C(=O)c2ccccc2C1=O)NNC(=O)c1cc2c(s1)CCCC2	none
CCOC(=O)c1cn(CC(=O)Nc2ccc(C)c(Cl)c2)nn1	none
CCCOc1ccc(C(=O)NC(=S)NNC(=O)c2cnccn2)cc1	none
CCN(CC)C(=O)C1CCCN1S(=O)(=O)c1cccc2nsnc12 (centres undefined)	none
Oc1c(C2CCCCC2)cccc1C1CCCCC1	MITF primary 59.6 | MITF inh conf inactive | AS interf ctr inactive
Cc1ccc(C(C)(C)C)c(OCCNCCN)c1	MITF primary 79.8 | MITF inh conf inactive | AS interf ctr inactive
COc1ccc(C(=O)N2CCN(Cc3cc(OC)c(OC)c(OC)c3)CC2)cc1	MITF primary 72.2 | MITF inh conf inactive | AS interf ctr inactive
CCOC(=O)N1CCC(Nc2c(NCc3cccc(OC)c3)c(=O)c2=O)CC1	none
O=C(CNCc1cccnc1)Nc1ccc(C2CCCCC2)cc1	MITF primary 59 | MITF inh conf inactive | AS interf ctr inactive
COC(=O)C(=O)Nc1nnc(C2CCCCC2)s1	MITF primary 67.0 | MITF inh conf inactive | AS interf ctr inactive
Cn1c(CN2CCN(C(=O)CN3C(=O)CCC3=O)CC2)nc2ccccc21	MITF primary 53.9 | MITF inh conf inactive | AS interf ctr inactive
O=[N+]([O-])c1cc([N+](=O)[O-])c2cc[nH]c2c1	MITF primary 69 | MITF inh conf inactive | AS interf ctr inactive
COC(=O)c1cccc(-n2c(C)cc(/C=C(/C#N)C(=O)NCc3ccco3)c2C)c1	none
O=C(COC(=O)/C=C/c1ccco1)NCc1ccco1	MITF primary 63 | MITF inh conf 64 | AS interf DR inactive | AS interf ctr inactive
Cc1ccc(NC(=O)c2ccc3c(=O)n(-c4cc(C(F)(F)F)ccc4Cl)c(=S)[nH]c3c2)cc1F	none
O=[N+]([O-])c1cccc(-c2nnc(SCCO)o2)c1	none
COCCNc1nc2c(N)ncnc2n1C1OC(CO)C(O)C1O (centres undefined)	none
CC(C)NC(=O)NC(=O)CSc1nnc(N)s1	MITF primary 63.6 | MITF inh conf inactive | AS interf ctr inactive
COc1cc(Nc2cccc(C(N)=O)c2)cc(OC)c1OC	MITF primary 73 | MITF inh conf inactive | AS interf ctr inactive
CCOC(=O)c1cnc2ccccc2c1Nc1ccc(C)c(C)c1	MITF primary 54.4 | MITF inh conf inactive | AS interf ctr inactive
OCCNc1ccnc(Nc2nccc3ccccc23)n1	MITF primary 70.7 | MITF inh conf inactive | AS interf ctr 37.2
COc1ccc(-c2nc3cc(N)ccc3o2)cc1Br	none
COc1ccc(CN2CCN(C/C=C/c3ccccc3)CC2)cc1O	MITF primary 62 | MITF inh conf inactive | AS interf ctr inactive
COc1ccc(CN2CCCC(C(=O)N3CCCC3)C2)c(OC)c1 (centres undefined)	MITF primary 54 | MITF inh conf inactive | AS interf ctr inactive
COc1ccc(NC(=O)c2ccc(Br)cc2)c2cccnc12	none
CC(=O)Oc1ccc(C(=O)Nc2ccc3c4c(cccc24)CC3)cc1	none
O=C(COC(=O)COc1ccc(Cl)cc1)NCc1ccco1	MITF primary 52 | MITF inh conf 56 | AS interf DR inactive | AS interf ctr inactive
COCCNCCC1CCC(=O)N1Cc1ccc(C)c(F)c1 (centres undefined)	none
c1ccc(-n2cnc3c(NCc4cccnc4)nc(N4CCN(c5ccccn5)CC4)nc32)cc1	none
COCC(=O)NC(c1nnc2n1CCN(Cc1sccc1C)CC2)C(C)C (centres undefined)	none
CNC(=O)CN1C(=O)COc2ccc(S(=O)(=O)N3CC(C)CC(C)C3)cc21 (centres undefined)	none
Cc1ccc(CNC(=O)c2ccc(C)cc2)cc1	none
COc1cc(OC)c(OC)cc1CN1CCN(Cc2ccco2)CC1	MITF primary 81 | MITF inh conf inactive | AS interf ctr inactive
Cc1ccc(C(=O)CCNc2ccc(F)cc2)cc1	none
COc1cccc(C(=O)N2CCN(Cc3cc(OC)c(OC)c(OC)c3)CC2)c1	none
COc1cccc(C(=O)O/N=C(\N)c2cccnc2)c1	none
O=C(CCCCC1SCC2NC(=O)NC21)NC1(c2ccc(F)cc2)CCCC1 (centres undefined)	MITF primary 109 | MITF inh conf 88 | AS interf DR 4.3 | AS interf ctr inactive
Cc1ccc(CN2CCN(C3CCCC3)CC2)cc1	none
COc1ccccc1N1CCN(Cc2cc([N+](=O)[O-])c3cccnc3c2O)CC1	none
CCCCNC(=O)C(=O)NCC(c1ccco1)N1CCN(c2ccccc2)CC1 (centres undefined)	none
O=S(=O)(C1CC1)N1CCN(c2ccc(-c3ccccn3)nn2)CC1	MITF primary 122, TEAD-YAP inh 59 | MITF inh conf 108 | AS interf ctr 100
CCC(=O)Nc1ccc(S(=O)(=O)NCCN2CCN(c3ccccc3)CC2)cc1	none
COc1cccc(OC)c1C(=O)N1CCN(Cc2ccc(Br)cc2)CC1	MITF primary 64 | MITF inh conf inactive | AS interf ctr inactive
COc1cccc(CN2CCN(C(=O)c3ccccc3)CC2)c1	MITF primary 60 | MITF inh conf inactive | AS interf ctr inactive
CC(C)n1cnc2c(NCc3cccnc3)nc(NC3CCN(Cc4ccccc4)CC3)nc21	none
O=C(O)C1CCN(c2ncc(-c3ccc(Cl)cc3)cn2)CC1	MITF primary 60.7 | MITF inh conf inactive | AS interf ctr inactive
Cc1nc(N2CCCN(C)CC2)c2c(-c3cccs3)csc2n1	none
CCOC(=O)c1ccc(CNC2CCN(c3nc(C)c4cc5c(cc4n3)CCC5)CC2)o1	none
CN(C)CC(C)(C)CNCC(O)COCc1ccc2c(c1)OCO2 (centres undefined)	MITF primary 57.0 | MITF inh conf inactive | AS interf ctr inactive
COc1cc(CN2CCN(Cc3ccc(Cl)cc3)CC2)cc(OC)c1	MITF primary 84.3 | MITF inh conf inactive | AS interf ctr inactive
O=C(CNCCN1CCOCC1)Nc1ccc(OC(F)(F)F)cc1	MITF primary 60 | MITF inh conf inactive | AS interf ctr inactive
CC(C)C(=O)Nc1ccc(NC(=O)/C=C/c2ccco2)cc1	none
NC(=O)COC(=O)c1cc2c(s1)CCC2	MITF primary 61.6 | MITF inh conf 59.7 | AS interf DR inactive | AS interf ctr inactive
CCOC(=O)C1CCN(C(=O)c2ccc(N3CC4CC(C3)c3cccc(=O)n3C4)c(NC(=O)c3ccc(C(C)(C)C)cc3)c2)CC1 (centres undefined)	MITF primary 67 | MITF inh conf inactive | AS interf ctr inactive
COc1ccc(NC(=O)Cn2nnc(-c3ccccc3N)n2)cc1OC	MITF primary 58 | MITF inh conf inactive | AS interf ctr inactive
